Test results taken from PubChem BioAssay (NCATS).
Inconclusive results are not listed. A call without a number means that no potency is given here. The source made the active and inactive calls. Calls follow the shape of the dose curve; as a rule, active = well fitted inhibition curve with a large enough effect; inconclusive = small, poorly fitted or top-dose-only effect; inactive = no such curve, though single readings can be large or run the other way.

Test: NS1 protein of Zika virus - qHTS assay to identify small molecule inhibitors in human HEK 293 cells (AID 1347053); also: nearly all actives have a fitted effect of over 55% in size
Conditions: HEK293 ZIKV MR766 infection, NS1 TR-FRET, 24 h; series mostly up to 46.1 µM
Source text: National Center for Advancing Translational Sciences [NCATS]
Johns Hopkins University School of Medicine
The non-structural 1 (NS1) protein of zika virus is known to associate with the viral replication complex. This cell-based TR-FRET ZIKV NS-1 assay measures the increased NS-1 protein in human HEK 293 cells after a 24-hour Zika virus infection by a TR-FRET assay readout. A decrease in the Time-resolved fluorescence energy transfer (TR-FRET) signal in this assay by small molecule treatment indicates an inhibitory effect of the small molecule on the expression of Zika virus NS1 correlating with Zika virus replication.
HEK 293 cells were cultured in EMEM (ATCC, Cat. # 30-2003) medium with 10% fetal bovine serum (GE healthcare Life Sciences, Cat. # SH30071.03), and 1% Pen/Strep (Gibco, Cat. # 15140-122). Cells were seeded in the assay plate and incubated at 37 C with 5% CO2 for 20 hours. Compounds were added to cells and incubated for one hour before addition of ZIKV MR766 strain solution to cells (MOI = 0.5). After an incubation at 37 C for 24 hours, the reagent mixture of TR-FRET ZIKV NS1 assay using two anti-ZIKV NS1 antibodies was added to assay plates. The TR-FRET signals in assay plates were measured using an Envision plate reader (PerkinElmer). Data were normalized by using the cell-containing wells without ZIKV as a negative control (0% NS-1) and wells containing ZIKV infected cells as a positive control (100% NS-1 level).
Potency is read from the fitted curve at half-maximal effect.

Structure (SMILES) | Potency
Cc1c(C)n(Cc2ccc(-c3ccccc3C(=O)O)cc2)c2ccc(C(=O)N[C@@H](C)c3ccc([N+](=O)[O-])cc3)cc12 | inactive
CCCNC(=O)Nc1ccc(Oc2ncnc3cc(OC)c(OC)cc23)cc1Cl | inactive
COc1ccc(F)c(F)c1C(=O)c1cnc(NC2CCN(S(C)(=O)=O)CC2)nc1N | 14.8 µM (active)
Nc1ccccc1NC(=O)c1ccc(CNc2nccc(-c3cccnc3)n2)cc1 | inactive
Nc1nc(Nc2ccc(S(N)(=O)=O)cc2)nn1C(=O)c1c(F)cccc1F | 18.7 µM (active)
CC[C@@H]1C(=O)N(C)c2cnc(Nc3ccc(C(=O)NC4CCN(C)CC4)cc3OC)nc2N1C1CCCC1 | 0.0332 µM (active)
Cc1[nH]nc2ccc(-c3cncc(OC[C@@H](N)Cc4ccccc4)c3)cc12 | 8.33 µM (active)
CC(NCc1ccc2c(c1)nc(NC(=O)c1ccc(-c3cn[nH]c3)s1)n2CC(C)(C)O)C(C)(C)C (stereo not given) | 4.69 µM (active)
CC(C)c1nn(-c2c(Cl)cccc2Cl)c2nc(Cc3ccc(OCCO)cc3)[nH]c(=O)c12 | 0.166 µM (active)
CC1(C)CC(=O)c2c(C(F)(F)F)nn(-c3ccc(C(N)=O)c(NC4CCC(OC(=O)CN)CC4)c3)c2C1 (stereo not given) | inactive
CC[C@H]1CN2CCc3cc(OC)c(OC)cc3[C@H]2C[C@@H]1C[C@@H]1NCCc2cc(OC)c(OC)cc21 | 0.118 µM (active)
Cn1c(CNc2ccc(C(=N)N)cc2)nc2cc(C(=O)N(CCC(=O)O)c3ccccn3)ccc21 | inactive
CC[C@@H]1C(=O)N(C)c2cnc(Nc3ccc(C(=O)NC4CCC(N5CCN(CC6CC6)CC5)CC4)cc3OC)nc2N1C(C)C (stereo not given in full) | 0.105 µM (active)
CN(c1ncccc1CNc1nc(Nc2ccc3c(c2)CC(=O)N3)ncc1C(F)(F)F)S(C)(=O)=O | 11.8 µM (active)
Cn1cc(-c2ccncc2)c(-c2ccc(OCc3ccc4ccccc4n3)cc2)n1 | inactive
Cc1cn2cc(C(=O)N(C)CCO)cc(N[C@@H]3CCOc4cccc(C)c43)c2n1 | inactive
CNC(=O)c1ccc(N2C(=S)N(c3cnc(C#N)c(C(F)(F)F)c3)C(=O)C23CCC3)cc1F | inactive
CCOc1cc2ncc(C#N)c(Nc3ccc(F)c(Cl)c3)c2cc1NC(=O)C=CCN(C)C | inactive
CN(C)CC(C)(C)CNc1nn2c(-c3ccccc3)nnc2cc1C1CCC1 | inactive
NC(=O)c1c(OCc2c(F)cc(Br)cc2F)nsc1NC(=O)NCCCCN1CCCC1 | inactive

Structure (SMILES) | Potency
CC(=O)SC[C@@H](C)C(=O)N1CCC[C@H]1C(=O)N[C@@H](Cc1ccccc1)C(=O)O | inactive
O=C(C=Cc1c(C(=O)O)[nH]c2cc(Cl)cc(Cl)c12)Nc1ccccc1 | inactive
CC(=O)Nc1nc(C)c(-c2ccc(Cl)c(S(=O)(=O)NCCO)c2)s1 | inactive
C=CCn1c(=O)c2cnc(Nc3ccc(N4CCN(C)CC4)cc3)nc2n1-c1cccc(C(C)(C)O)n1 | 0.418 µM (active)
CCN1CCN(CC(=O)Nc2ccc(-c3cccc4c(=O)cc(N5CCOCC5)oc34)c3sc4ccccc4c23)CC1 | inactive
CN(C)CC=CC(=O)Nc1cc2c(Nc3ccc(F)c(Cl)c3)ncnc2cc1O[C@H]1CCOC1 | inactive
Cc1ccc(-c2ncn(-c3ccc(Nc4nccc(-c5cccc(N6CCOCC6)c5)n4)cc3)n2)cn1 | 3.72 µM (active)
CNC(=O)c1c(F)cccc1Nc1nc(Nc2cc3c(cc2OC)CCN3C(=O)CN(C)C)nc2[nH]ccc12 | inactive
Cn1c2cc(S(C)=O)sc2c2cnn(Cc3cccc(N)c3)c(=O)c21 (stereo not given) | inactive
Cc1nc(Nc2n[nH]c3c2CN(C(=O)N[C@H](CN(C)C)c2ccccc2)C3(C)C)c2sccc2n1 | 13.2 µM (active)
COc1cc2c(Oc3ccc4[nH]c(C)cc4c3F)ncnc2cc1OCCCN1CCCC1 | inactive
Cc1c(Cn2c(C)nc3c(C(=O)O)cc(N4CCOCC4)cc32)cccc1C(F)(F)F | inactive
Cc1cc(N2CCOCC2)cc2[nH]c(-c3c(NC[C@@H](O)c4cccc(Cl)c4)cc[nH]c3=O)nc12 | inactive
CCCCOc1c(C(=O)c2c(F)cc(C)cc2F)cnc2n[nH]cc12 | inactive
Cc1cn2c(-c3cn[nH]c3)cnc2c(Nc2ccc(C(=O)N3CCNCC3)cc2F)n1 | inactive
Nc1cccc(-c2cc3c(Oc4cccc(O)c4)ncnc3[nH]2)c1 | inactive
c1ccc2c(CCNc3ccc(Nc4ccncc4)cc3)c[nH]c2c1 | 8.33 µM (active)
CS(=O)(=O)N1CCN(Cc2cc3nc(-c4cccc5[nH]ncc45)nc(N4CCOCC4)c3s2)CC1 | 4.69 µM (active)
CCNC(=O)Nc1ccc2ncc(Nc3ccc(C)cc3)nc2n1 | inactive
CC(O)C1C(=O)N2C(C(=O)O)=C(SC3CNC(C(=O)N(C)C)C3)C(C)C12 (stereo not given) | inactive
